From PubChem BioAssay (NCATS)
Results filed as inconclusive are left out. A call without a number means that no potency is given here. Activity calls are given as the source filed them. Calls come from the whole dose curve; as a rule, active = well fitted curve in the direction sought with a large enough effect; inconclusive = small, poorly fitted or top-dose-only effect, or another doubt; inactive = no such curve, though single readings can be large; an effect the other way counts as inactive or inconclusive.

Molecular target: Galactokinase (Homo sapiens) (UniProt P51570)
Test: qHTS Validation Assay for Inhibitors of Human Galactokinase (GALK) (AID 493189)
Settings: purified human GALK enzyme activity, qHTS 7-point titration; series mostly up to 57.5 µM
Procedure, shortened: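 Enzyme activity is inferred from ATP consumption: human GALK phosphorylates galactose (100 uM) using 35 uM ATP for 1 h at room temperature, and luciferase-based Kinase-Glo Plus reports unconsumed ATP.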

Galactokinase (Homo sapiens), sequence (P51570 whole entry, looked up): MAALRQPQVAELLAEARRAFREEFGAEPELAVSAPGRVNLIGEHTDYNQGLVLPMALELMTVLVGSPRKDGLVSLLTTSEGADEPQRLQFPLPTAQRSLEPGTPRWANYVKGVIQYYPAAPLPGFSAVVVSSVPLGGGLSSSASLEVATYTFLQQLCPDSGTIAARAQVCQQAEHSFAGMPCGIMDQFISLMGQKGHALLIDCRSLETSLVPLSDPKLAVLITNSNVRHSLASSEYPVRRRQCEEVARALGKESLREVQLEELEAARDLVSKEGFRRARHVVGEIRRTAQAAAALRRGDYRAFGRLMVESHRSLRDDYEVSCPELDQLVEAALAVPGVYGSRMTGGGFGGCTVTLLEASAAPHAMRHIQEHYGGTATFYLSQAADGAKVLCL

Row | Structure (SMILES) | Potency
1 | NC/C=C\C(=O)O | inactive
2 | N#CC(C#N)=C(N)/C(C#N)=C/c1ccc(O)cc1 | inactive
3 | C=CC1(C)CC(=O)C2(O)C(C)(O1)C(OC(C)=O)C(O)C1C(C)(C)CCC(O)C12C (stereo unspecified) | inactive
4 | Nc1ncnc2c1ncn2C1CCCC1 | inactive
5 | Cc1cccc(C2CN(C)CCc3c2cc(O)c(O)c3Cl)c1 (stereo unspecified) | inactive
6 | Cc1nc2c(OCc3ccccc3)cccn2c1CC#N | inactive
7 | OC[C@H]1NC[C@@H](O)[C@@H]1O | inactive
8 | O=C(O)c1ccccc1Nc1cccc(OCc2ccc3ccccc3n2)c1 | inactive
9 | Nc1ccc(N2C(=O)c3ccccc3C2=O)c(Cl)c1 | inactive
10 | CCCCOc1cc(CC2CNC(=O)N2)ccc1OC (stereo unspecified) | inactive
11 | O=[N+]([O-])c1cccc2cn[nH]c12 | inactive
12 | NCCS(=O)O | inactive
13 | Cn1ccnc1 | inactive
14 | NC1C=CC=C(C(=O)O)C1 (stereo unspecified) | inactive
15 | NCCNS(=O)(=O)c1cccc2c(Cl)cccc12 | inactive
16 | Nc1ccc(-c2nc3ccc(-c4nc5ccc(N)cc5[nH]4)cc3[nH]2)cc1 | inactive
17 | Oc1cc2c(cc1O)C(c1ccccc1)CNCC2 (stereo unspecified) | inactive
18 | O=C(O)C1CCNCC1 | inactive
19 | CCN(CC)CCOC(=O)c1cc(Cl)c(N)cc1OC | inactive

Row | Structure (SMILES) | Potency
20 | CC1=C(C(=O)O)N2C(=O)[C@@H](NC(=O)C(N)C3=CCC=CC3)[C@H]2SC1 (stereo partly specified) | inactive
21 | CCCCS(=N)(=O)CC[C@H](N)C(=O)O (stereo partly specified) | inactive
22 | CSC(=N)N | inactive
23 | O=C(O)C1CCCNC1 (stereo unspecified) | inactive
24 | O=C1C2C=CC=CC2=NC(=S)N1CCN1CCC(=C(c2ccc(F)cc2)c2ccc(F)cc2)CC1 (stereo unspecified) | inactive
25 | CC(=O)[C@H]1CCC2C3CC=C4C[C@@H](OS(=O)(=O)O)CC[C@]4(C)C3CC[C@@]21C (stereo partly specified) | inactive
26 | OC[C@H]1O[C@@H](n2cnc3cncnc32)[C@H](O)[C@@H]1O | inactive
27 | NC1CCN(O)C1=O (stereo unspecified) | inactive
28 | O=c1ccn([C@@H]2O[C@H](COP(=O)(O)OP(=O)(O)O)[C@@H](O)[C@H]2O)c(=O)[nH]1 | inactive
29 | OCC1NCC(O)C(O)C1O (stereo unspecified) | inactive
30 | COC(=O)C(N)Cc1ccc(Cl)cc1 (stereo unspecified) | inactive
31 | CSC(N)=NCCC[C@H](N)C(=O)O | inactive
32 | CN1C2CCC1CC(OC(c1ccccc1)c1ccccc1)C2 (stereo unspecified) | inactive
33 | COc1cc(CC(=O)O)ccc1O | inactive
34 | COc1cc(N)c(Cl)cc1C(=O)OCCN1CCCCC1 | inactive
35 | NCCCNCCCCNCCCN | inactive
36 | O=c1oc(Cl)c(Cl)c2ccccc12 | inactive
37 | Cn1cc(C(=O)OCC2CCN(CCNS(C)(=O)=O)CC2)c2ccccc21 | inactive
38 | CC(C)(CO)Cc1cc(C(C)(C)C)c(O)c(C(C)(C)C)c1 | inactive

Tested on: not listed separately
Test: Validation screen for small molecules that induce DNA re-replication in SW480 colon adenocarcinoma cells (AID 504364)
Settings: DNA re-replication phenotype (high-content imaging); series mostly up to 46.1 µM
Procedure, shortened: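 250 cells/well; compound pinned in; 48 hr, 37 C, 5% CO2; Hoechst added, 40 min; nuclear fluorescence imaged, 405 ex / 500-530 em; re-replication scored as increase in high-intensity nuclei.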

Row | Structure (SMILES) | Potency
39 | NC/C=C\C(=O)O | inactive
40 | N#CC(C#N)=C(N)/C(C#N)=C/c1ccc(O)cc1 | inactive
41 | C=CC1(C)CC(=O)C2(O)C(C)(O1)C(OC(C)=O)C(O)C1C(C)(C)CCC(O)C12C (stereo unspecified) | inactive
42 | Nc1ncnc2c1ncn2C1CCCC1 | inactive
43 | Cc1cccc(C2CN(C)CCc3c2cc(O)c(O)c3Cl)c1 (stereo unspecified) | inactive
44 | Cc1nc2c(OCc3ccccc3)cccn2c1CC#N | inactive
45 | OC[C@H]1NC[C@@H](O)[C@@H]1O | inactive
46 | O=C(O)c1ccccc1Nc1cccc(OCc2ccc3ccccc3n2)c1 | inactive
47 | Nc1ccc(N2C(=O)c3ccccc3C2=O)c(Cl)c1 | inactive
48 | CCCCOc1cc(CC2CNC(=O)N2)ccc1OC (stereo unspecified) | inactive
49 | O=[N+]([O-])c1cccc2cn[nH]c12 | inactive
50 | NCCS(=O)O | inactive
51 | Cn1ccnc1 | inactive
52 | NC1C=CC=C(C(=O)O)C1 (stereo unspecified) | inactive
53 | NCCNS(=O)(=O)c1cccc2c(Cl)cccc12 | inactive
54 | Nc1ccc(-c2nc3ccc(-c4nc5ccc(N)cc5[nH]4)cc3[nH]2)cc1 | inactive
55 | Oc1cc2c(cc1O)C(c1ccccc1)CNCC2 (stereo unspecified) | inactive
56 | O=C(O)C1CCNCC1 | inactive
57 | CCN(CC)CCOC(=O)c1cc(Cl)c(N)cc1OC | inactive

Row | Structure (SMILES) | Potency
58 | CC1=C(C(=O)O)N2C(=O)[C@@H](NC(=O)C(N)C3=CCC=CC3)[C@H]2SC1 (stereo partly specified) | inactive
59 | CCCCS(=N)(=O)CC[C@H](N)C(=O)O (stereo partly specified) | inactive
60 | CSC(=N)N | inactive
61 | O=C(O)C1CCCNC1 (stereo unspecified) | inactive
62 | O=C1C2C=CC=CC2=NC(=S)N1CCN1CCC(=C(c2ccc(F)cc2)c2ccc(F)cc2)CC1 (stereo unspecified) | inactive
63 | CC(=O)[C@H]1CCC2C3CC=C4C[C@@H](OS(=O)(=O)O)CC[C@]4(C)C3CC[C@@]21C (stereo partly specified) | inactive
64 | OC[C@H]1O[C@@H](n2cnc3cncnc32)[C@H](O)[C@@H]1O | inactive
65 | NC1CCN(O)C1=O (stereo unspecified) | inactive
66 | O=c1ccn([C@@H]2O[C@H](COP(=O)(O)OP(=O)(O)O)[C@@H](O)[C@H]2O)c(=O)[nH]1 | inactive
67 | OCC1NCC(O)C(O)C1O (stereo unspecified) | inactive
68 | COC(=O)C(N)Cc1ccc(Cl)cc1 (stereo unspecified) | inactive
69 | CSC(N)=NCCC[C@H](N)C(=O)O | inactive
70 | CN1C2CCC1CC(OC(c1ccccc1)c1ccccc1)C2 (stereo unspecified) | inactive
71 | COc1cc(CC(=O)O)ccc1O | inactive
72 | COc1cc(N)c(Cl)cc1C(=O)OCCN1CCCCC1 | inactive
73 | NCCCNCCCCNCCCN | inactive
74 | O=c1oc(Cl)c(Cl)c2ccccc12 | inactive
75 | Cn1cc(C(=O)OCC2CCN(CCNS(C)(=O)=O)CC2)c2ccccc21 | inactive
76 | CC(C)(CO)Cc1cc(C(C)(C)C)c(O)c(C(C)(C)C)c1 | inactive
